# Measured values from PubChem BioAssay (NCI).
# The panel holds about 83,000 compounds, 20% with a hit somewhere; the sample as a whole holds those more often.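 The endpoint reported here, percent growth, reads 100 for growth as untreated, 0 for no net growth and -100 for all cells dead.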 A number with no mark means an inactive call. Activity calls are given as the source filed them. The calls were made as follows: active = growth percent below 10; inactive = the rest.
# Columns and labels:
# Assay in all cases: NCI-60 one-dose screen, 48 h (100 = growth as untreated, 0 = no growth, -100 = all killed)
# SK-MEL-2 melanoma = details: 10 µM unless noted
# EKVX NSCLC = details: 10 µM unless noted
# SN12C renal = details: 10 µM unless noted
# UO-31 renal = details: 10 µM unless noted
# TK-10 renal = details: 10 µM unless noted
# ACHN renal = details: 10 µM unless noted
# CAKI-1 renal = details: 10 µM unless noted
# A498 renal = details: 10 µM unless noted
# CCRF-CEM leukemia = details: 10 µM unless noted
# MOLT-4 leukemia = details: 10 µM unless noted
# SR leukemia = details: 10 µM unless noted
# RPMI-8226 leukemia = details: 10 µM unless noted
# OVCAR-8 ovarian = details: 10 µM unless noted
# OVCAR-5 ovarian = details: 10 µM unless noted
# OVCAR-4 ovarian = details: 10 µM
# IGROV1 ovarian = details: 10 µM unless noted
# OVCAR-3 ovarian = details: 10 µM unless noted
# HS 578T breast = details: 10 µM unless noted
# NCI/ADR-RES ovarian = details: 10 µM unless noted
# SK-OV-3 ovarian = details: 10 µM unless noted
Structure (SMILES),growth (SK-MEL-2 melanoma),growth (EKVX NSCLC),growth (SN12C renal),growth (UO-31 renal),growth (TK-10 renal),growth (ACHN renal),growth (CAKI-1 renal),growth (A498 renal),growth (CCRF-CEM leukemia),growth (MOLT-4 leukemia),growth (SR leukemia),growth (RPMI-8226 leukemia),growth (OVCAR-8 ovarian),growth (OVCAR-5 ovarian),growth (OVCAR-4 ovarian),growth (IGROV1 ovarian),growth (OVCAR-3 ovarian),growth (HS 578T breast),growth (NCI/ADR-RES ovarian),growth (SK-OV-3 ovarian)
N=C(N)c1ccc(-c2ccc(-c3ccc(-c4cccs4)s3)s2)cc1F,114%,98.8%,92.7%,76.5%,122%,101%,93.6%,0.519% (active),26.8%,91%,18.6%,49.4%,102%,75.8%,90.5%,93.5%,91.4%,101%,102%,
NS(=O)(=O)c1ccc(CCN2C(=O)/C(=C\c3ccccc3)C=C2c2ccc(Cl)cc2)cc1,102%,88.5%,90.6%,65.8%,113%,97%,65.1%,65.6%,101%,94.8%,103%,98.3%,98.2%,99.4%,95.4%,91.9%,96.9%,93.9%,107%,
O=C(NNc1ccc(-c2ccccc2)nn1)c1ccccc1,107%,95.2%,97.2%,89%,107%,100%,82.2%,92.4%,107%,90.3%,103%,102%,99.5%,100%,96%,99.3%,108%,103%,102%,
Cc1ccc(S(=O)(=O)Nc2ccccc2)cc1N,87.4%,116%,91.3%,81.2%,121%,101%,89.5%,76.9%,110%,96.6%,92.2%,123%,95.4%,91.3%,111%,,95.6%,,91%,104%
C[C@@H]1C[C@H]2C(=O)O[C@@H](C)[C@H](NC(=O)[C@H](Cc3cc(F)cc(F)c3)NC(=O)Nc3ccc(Cl)cc3F)C(=O)N3C[C@H](O)C[C@H]3C(=O)N3CCN(C)C[C@H]3C(=O)N[C@@H](C)C(=O)N2C1,29.6%,69.8%,22.9%,83%,91.7%,104%,72.7%,33.1%,53.7%,41.7%,40.3%,20.4%,39.1%,41.9%,16.4%,51.3%,20.4%,37.9%,105%,
c1ccc(-c2nnc(-c3c[nH]c4ncccc34)s2)cc1,103%,37.2%,86.6%,51.6%,124%,69.4%,53.3%,67.3%,101%,83.4%,83.6%,91.9%,98.9%,125%,89.4%,54.6%,88.5%,97.1%,95.7%,
O=C(C[n+]1ccn(CC(OCc2ccc(Cl)cc2Cl)c2ccc(Cl)cc2Cl)c1)c1ccc(F)cc1 (stereo not given),-88% (active),-77.8% (active),-93.5% (active),84.1%,-46.1% (active),26.5%,79.7%,-12.3% (active),-12.1% (active),-19.9% (active),-52.9% (active),-46.3% (active),-90.5% (active),-93.4% (active),-96.2% (active),,-93% (active),,103%,26.3%
CCn1cc(-c2cc(-c3ccc(Cl)cc3)nc(N)n2)c(-c2ccc(Br)cc2)n1,62.7%,78.1%,84.5%,67.7%,80.2%,46.9%,51.8%,92%,82.9%,83.4%,69.7%,66.2%,84.9%,68.7%,82.2%,68.1%,88.5%,96.7%,80.3%,
CCCc1cc2cc(-n3nc(C)c4c3CC(C)(C)CC4=O)cc(NC3CCSCC3)c2c(=O)[nH]1,71.6%,76.4%,39.8%,61%,43.4%,38.5%,68.8%,71.4%,100%,49.8%,33.8%,49.9%,79%,97%,97.5%,,87%,,82.2%,
Cc1ccc(NCCN2CCCCC2)c2c(=O)c3ccccc3sc12,45.6%,68.6%,32%,-16.6% (active),42.6%,15.9%,38.6%,28.3%,30.2%,11.4%,15.3%,-17.1% (active),29.2%,43.2%,56.9%,,58.5%,-8.32% (active),42%,
COc1cc2c(c(OC)c1OC)-c1cc(I)c(O)cc1[C@@H](NC(C)=O)CC2,53.4%,60.2%,38.6%,25.3%,66.9%,27.9%,30.7%,49.2%,30%,33.7%,33.2%,12.9%,12.6%,49.2%,37.3%,-3.77% (active),17.5%,76.4%,25.4%,
Cc1ccc(N)c(O)c1,100%,98.6%,115%,84.5%,158%,91%,94.8%,50.7%,77.9%,106%,112%,61.9%,96%,108%,,69.6%,87.7%,92.9%,92.8%,112%
COc1c(B(O)O)cccc1-c1nc2ccc3[nH]ncc3c2c2c1CCC2,58.2%,47.9%,74.3%,23.5%,36.4%,36.4%,16.6%,34.7%,64.2%,61.6%,67.8%,60.1%,61.2%,89.9%,80.7%,42%,89.8%,,81.4%,
O=C(NNc1ccc(-c2ccccc2)nn1)c1ccc(F)cc1,108%,78.4%,95.1%,80.8%,82.9%,90.9%,61.8%,67.6%,108%,96.2%,92%,99.7%,98.6%,94.2%,94.8%,97%,103%,101%,93.3%,
Clc1ccc(N2CCN(CCCN3CCN(c4cccc(Cl)c4)CC3)CC2)cc1,96.7%,41.9%,64.2%,36.6%,41.4%,71.6%,42.7%,60.4%,58.9%,43.7%,15.4%,24.9%,70.7%,78.9%,55.7%,,66.4%,103%,65.5%,
COc1ncc(-c2ccc3nccc(C#CCCCCC(=O)O)c3c2)cc1NS(=O)(=O)c1ccc(F)cc1F,31.3%,22%,40.8%,12.5%,3.96% (active),32%,14.1%,-34.5% (active),24.4%,29%,63.8%,47.4%,35.4%,22.7%,50.3%,,19.8%,,56%,
